Measured values from PubChem BioAssay AID493191 (Broad Institute, 2011).
In all, about 1,300 compounds went through this assay and about 330 (25%) were called active. The list is a sample of the results. Entries with a potency or affinity are not part of this list. Unmarked numbers belong to inactive results. The rule behind the calls is not given here.

assay: growth inhibition of MALME3 cells – cell-based, CellTiter-Glo, cherry-picked, orthogonal assay for MITF inhibitor project, dose response (AID 493191); conditions: MALME3 melanoma viability, CellTiter-Glo luminescence, 24 h; series mostly up to 35 µM; activity change, negative = inhibition: at the top concentration

Q: For `O=C(Nc1ccc(-c2cn3c(n2)SCC3)cc1)c1ccco1`, which “activity change, negative = inhibition” value is on record?
A: The value was -3.35%.

Q: For `O=[N+]([O-])c1ccc(N/N=C/C=C/c2ccco2)cc1`, which “activity change, negative = inhibition” value is on record?
A: Its value is -6.15%.

Q: For `C/C(=N\NC(=O)COc1ccccc1-c1ccccc1)c1ccccn1`, which “activity change, negative = inhibition” value is on record?
A: Its value is -23%.

Q: With `O=C(NC1=NCCS1)C1COc2ccccc2O1` (stereo not drawn) as the molecule, how does the “activity change, negative = inhibition” value read?
A: Its value is -18.9%.

Q: Which “activity change, negative = inhibition” value does the source give for `C/C(=N\NC(=O)C1COc2ccccc2O1)c1ccccn1` (stereo not drawn) here?
A: Its value is -16.7%.

Q: Which “activity change, negative = inhibition” value does the source give for `C=CCOc1ccc(/C=C2\SC(=S)N(CCC(=O)O)C2=O)cc1` here?
A: Its value is 8.72%.

Q: With `Cc1c(C#N)c(NC(=O)CCl)n(Cc2cccs2)c1C` as the molecule, how does the “activity change, negative = inhibition” value read?
A: Its value is -41.2%.

Q: Which “activity change, negative = inhibition” value does the source give for `O=C(NCc1cccs1)c1nc2c(nnn2Cc2ccccc2Cl)c(=O)[nH]1` here?
A: The value was 0.593%.

Q: With `CC(=O)Oc1c(C(=O)c2nnc(C)o2)c(=O)n(Cc2ccccc2)c2ccccc12` as the molecule, how does the “activity change, negative = inhibition” value read?
A: Its value is -19.6%.

Q: With `COc1ccc(/C=N/NC(=O)Cc2cccs2)cc1` as the molecule, how does the “activity change, negative = inhibition” value read?
A: Its value is -1.89%.

Q: With `Cc1ccc(OCC(=O)N/N=C/c2ccc([N+](=O)[O-])o2)cc1` as the molecule, how does the “activity change, negative = inhibition” value read?
A: The value was -39.6%.

Q: Which “activity change, negative = inhibition” value does the source give for `Cc1occc1C(=O)N/N=C/c1ccc(OCc2ccccc2)cc1` here?
A: Its value is -1.16%.

Q: With `Cc1ccc(SCCC(=O)N2CCC(C)CC2)cc1` as the molecule, how does the “activity change, negative = inhibition” value read?
A: Its value is 7.77%.

Q: For `Cc1cc(/C=C(\C#N)C(=O)O)c(C)n1CC(C)C`, which “activity change, negative = inhibition” value is on record?
A: Its value is 11.7%.

Q: With `Cc1ccc(SCCSc2ncccn2)cc1` as the molecule, how does the “activity change, negative = inhibition” value read?
A: The value was -13.9%.

Q: Which “activity change, negative = inhibition” value does the source give for `Nc1c(-c2ccccc2)cnc2c(-c3ccccc3)cnn12` here?
A: Its value is -2.55%.

Q: With `COc1ccccc1OCCN1CSC(=S)N(C)C1` as the molecule, how does the “activity change, negative = inhibition” value read?
A: Its value is -42.5%.

Q: For `O=C(Nc1ccc(F)cc1F)c1cc2ccccc2oc1=O`, which “activity change, negative = inhibition” value is on record?
A: The value was 6.79%.

Q: Which “activity change, negative = inhibition” value does the source give for `COc1ccc(C(=O)CN2Cc3ccccc3C2=N)cc1` here?
A: The value was -7.91%.

Q: Which “activity change, negative = inhibition” value does the source give for `O=C(Nc1ccccc1)O/N=C/c1ccc(F)cc1` here?
A: The value was -5.62%.

Q: For `CC1(C)Cc2c(sc(NC(=O)c3ccc4ncsc4c3)c2C(N)=O)C(C)(C)N1`, which “activity change, negative = inhibition” value is on record?
A: Its value is -0.009%.

Q: With `CCCN(CCC)C1=CC(=[N+]2CCCC2)CC(C)(C)C1` as the molecule, how does the “activity change, negative = inhibition” value read?
A: Its value is -17.8%.

Q: With `O=C(N/N=C/c1ccc(F)cc1)c1c(O)c2ccccc2[nH]c1=O` as the molecule, how does the “activity change, negative = inhibition” value read?
A: The value was -2.15%.

Q: With `CC(C)C(=O)Nc1cccc(NC(=O)c2cc3ccccc3o2)c1` as the molecule, how does the “activity change, negative = inhibition” value read?
A: Its value is -6.15%.

Q: Which “activity change, negative = inhibition” value does the source give for `Cc1ccc(NC(=O)c2cc3ccccc3oc2=O)cc1S(=O)(=O)N(C)C` here?
A: The value was -37.5%.

Q: For `Cc1ccc(-c2nc(C#N)c(NCc3ccco3)o2)cc1`, which “activity change, negative = inhibition” value is on record?
A: The value was -2.18%.

Q: With `Cc1ccc2c(COC(=O)c3n[nH]c4ccccc34)cc(=O)oc2c1` as the molecule, how does the “activity change, negative = inhibition” value read?
A: The value was -17.5%.

Q: For `N#C/C(C(=O)c1ccccc1)=C1/CCCCCN1`, which “activity change, negative = inhibition” value is on record?
A: The value was -9.1%.

Q: Which “activity change, negative = inhibition” value does the source give for `COc1ccc2c(c1OC)C(=O)N(c1ccc(C)cc1)C2` here?
A: The value was -3.44%.

Q: With `CCOc1cc(/C=C(/C#N)c2ccc(Cl)cc2)cc(Cl)c1OCC(=O)O` as the molecule, how does the “activity change, negative = inhibition” value read?
A: Its value is 13.5%.

Q: For `O=C(Nc1ccc2nc3n(c(=O)c2c1)CCCCC3)c1cc([N+](=O)[O-])ccc1F`, which “activity change, negative = inhibition” value is on record?
A: The value was -16%.

Q: Which “activity change, negative = inhibition” value does the source give for `CC(C)(C)C(=O)Nc1cc2nn(-c3ccccc3)nc2cc1Cl` here?
A: Its value is -14.6%.

Q: For `Oc1ccc(-c2nnc(SCC3CCCCC3)o2)cc1`, which “activity change, negative = inhibition” value is on record?
A: Its value is -10.5%.
